From paper PMC4336329 (PLoS ONE, 2015)
About 14,000 (4.5%) of roughly 310,000 compounds showed an effect of 50% or more. Effects have a minus sign here. The sample holds strong results, similar compounds and a random draw of the others, so the mix is not that of the screen.

molecular target: human ether-à-go-go-related gene (hERG) potassium channel (human, UniProt Q12809); assay: primary screen, population patch clamp on CHO cells stably expressing hERG; higher = less effect of the substance
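Further: peak tail current of the secondary pulse compared with the same well before compound.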

Sequence of human ether-à-go-go-related gene (hERG) potassium channel (Q12809 whole entry, looked up): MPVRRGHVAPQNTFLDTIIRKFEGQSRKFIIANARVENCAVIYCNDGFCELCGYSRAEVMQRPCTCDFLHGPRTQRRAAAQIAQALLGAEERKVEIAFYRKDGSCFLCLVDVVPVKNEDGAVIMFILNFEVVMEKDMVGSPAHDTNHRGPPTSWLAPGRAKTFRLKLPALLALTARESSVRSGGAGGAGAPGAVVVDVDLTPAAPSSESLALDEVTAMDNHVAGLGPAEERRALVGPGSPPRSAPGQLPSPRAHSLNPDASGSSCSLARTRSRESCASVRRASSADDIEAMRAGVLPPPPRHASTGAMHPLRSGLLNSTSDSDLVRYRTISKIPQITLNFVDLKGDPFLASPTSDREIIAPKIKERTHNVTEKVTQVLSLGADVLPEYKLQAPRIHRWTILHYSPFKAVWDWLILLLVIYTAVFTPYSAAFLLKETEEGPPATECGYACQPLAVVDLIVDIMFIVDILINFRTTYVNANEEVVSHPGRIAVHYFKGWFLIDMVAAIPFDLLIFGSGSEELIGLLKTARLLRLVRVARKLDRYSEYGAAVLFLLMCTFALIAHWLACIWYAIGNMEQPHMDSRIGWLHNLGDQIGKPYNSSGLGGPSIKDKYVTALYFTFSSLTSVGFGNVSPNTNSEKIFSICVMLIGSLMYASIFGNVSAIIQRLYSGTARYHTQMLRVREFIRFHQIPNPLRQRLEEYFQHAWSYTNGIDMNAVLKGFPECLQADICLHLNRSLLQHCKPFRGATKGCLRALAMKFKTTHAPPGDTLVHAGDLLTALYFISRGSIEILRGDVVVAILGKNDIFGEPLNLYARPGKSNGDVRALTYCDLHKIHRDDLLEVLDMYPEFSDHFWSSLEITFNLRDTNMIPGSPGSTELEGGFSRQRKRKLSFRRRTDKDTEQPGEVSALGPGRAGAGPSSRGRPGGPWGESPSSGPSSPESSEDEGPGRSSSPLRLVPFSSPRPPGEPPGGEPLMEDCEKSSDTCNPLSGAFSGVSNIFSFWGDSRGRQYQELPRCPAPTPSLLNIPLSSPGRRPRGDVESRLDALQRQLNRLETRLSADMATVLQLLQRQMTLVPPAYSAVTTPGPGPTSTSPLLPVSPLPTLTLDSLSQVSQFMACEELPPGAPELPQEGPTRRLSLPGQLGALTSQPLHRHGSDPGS

Going from `CCOC(=O)C1CCCN(C(=O)CN(c2ccc(OC)cc2)S(=O)(=O)c2c(C)noc2C)C1` (stereo not shown) to `CCOC(=O)C1(Cc2ccc(OC)cc2)CCN(C(=O)c2cc(C)nn2C)CC1`, the “hERG current change (%, negative = inhibition) at 10uM” value falls from -4.08% to -40.5%.

Going from `O=[N+]([O-])c1cccc(Cl)c1NCCNS(=O)(=O)c1ccccc1` to `O=Nc1ccc(NOC(=O)c2ccccc2)cc1`, the “hERG current change (%, negative = inhibition) at 10uM” value rises from -15.2% to 5.89%.

Compared with `Oc1ccccc1/C=N/c1c(-c2ccco2)nc2ccccn12`, `CCOc1cccc(OCCCOc2cccc3cccnc23)c1` is lower in “hERG current change (%, negative = inhibition) at 10uM” value: -4.17% for the first, -8.52% for the second.

First: OC1CCN(c2c3c(nc4cc(-c5ccc(F)cc5)nn24)CCC3)CC1
Second: COc1ccc(CNC(=O)C(C#N)c2nc3ccccc3nc2N2CCCC2)cc1 (stereo not shown)
The “hERG current change (%, negative = inhibition) at 10uM” value of the first is lower: -7.45% for the first, 10.1% for the second.

Going from `Cc1ccc(/C=C/C(=O)N2CCCC(C(N)=O)C2)o1` (stereo not shown) to `Cc1c(C(=O)C(=O)N2CCN(Cc3ccc4c(c3)OCO4)CC2)c2ccccc2n1C`, the “hERG current change (%, negative = inhibition) at 10uM” value falls from -8.59% to -8.7%.

First: CCOc1ccc(C(=O)C[n+]2cccc3cc(C)ccc32)cc1.[Br-]
Second: CCOc1ccc2c(c1)sc(N)[n+]2Cc1cc(C)cc2cccnc12.[Br-]
The “hERG current change (%, negative = inhibition) at 10uM” value of the first is higher: -47.9% for the first, -74.9% for the second.

Compared with `Cc1cc(C[n+]2ncsc2N)c2ncccc2c1.[Br-]`, `Cc1cc(C[n+]2ccsc2N)c2ncccc2c1.[Br-]` is lower in “hERG current change (%, negative = inhibition) at 10uM” value: -33.8% for the first, -48.2% for the second.

First: COc1ccc2c(c1)sc(N)[n+]2Cc1cc(C)cc2cccnc12.[Br-]
Second: COc1ccc2c(c1)c(C(O)CN1CCN(Cc3ccc4c(c3)OCO4)CC1)c(C)n2C (stereo not shown)
The “hERG current change (%, negative = inhibition) at 10uM” value of the first is lower: -74% for the first, -11% for the second.

Going from `CC(C)CCN(C(=O)C1CSC2(C)CCC(=O)N12)c1c(N)n(Cc2ccccc2)c(=O)[nH]c1=O` (stereo not shown) to `CC12CCC(C(=O)N(c3cccc(Cl)c3)C1=O)C2(C)C` (stereo not shown), the “hERG current change (%, negative = inhibition) at 10uM” value falls from 6.21% to -4.23%.

First: COc1ccc(C)cc1NC(=O)c1ccc(S(=O)(=O)N2CCOCC2)cc1
Second: COc1ccc(OCC(O)CN2CCN(Cc3ccc4c(c3)OCO4)CC2)cc1.Cl (stereo not shown)
The “hERG current change (%, negative = inhibition) at 10uM” value of the first is higher: 2.48% for the first, -47.4% for the second.

Compared with `Cc1cc(C)cc(OCC(O)CN2CCN(Cc3ccc4c(c3)OCO4)CC2)c1.Cl` (stereo not shown), `Cl.OC(COc1ccccc1)CN1CCN(Cc2ccc3c(c2)OCO3)CC1` (stereo not shown) is higher in “hERG current change (%, negative = inhibition) at 10uM” value: -76% for the first, -60.5% for the second.

Going from `Cc1c(C(O)CN2CCN(Cc3ccc4c(c3)OCO4)CC2)c2ccccc2n1C` (stereo not shown) to `Cl.OC(COCc1ccccc1)CN1CCN(Cc2ccc3c(c2)OCO3)CC1` (stereo not shown), the “hERG current change (%, negative = inhibition) at 10uM” value rises from -75.6% to -45%.

Compared with `C=CCc1ccccc1OCC(O)CN1CCN(Cc2ccc3c(c2)OCO3)CC1` (stereo not shown), `Cl.OCCN1CCN(CC(O)COc2ccc3c(c2)OCO3)CC1` (stereo not shown) is higher in “hERG current change (%, negative = inhibition) at 10uM” value: -91% for the first, 12.7% for the second.

First: C=CCc1ccccc1OCC(O)CN1CCOCC1 (stereo not shown)
Second: CC(C)OCC(O)CN1CCN(CC(O)COc2ccc3c(c2)OCO3)CC1 (stereo not shown)
The “hERG current change (%, negative = inhibition) at 10uM” value of the first is higher: 13.1% for the first, -33.3% for the second.
